Results reported in the supplement of paper PMC7156485.
Where a name gives a salt, the structure may show the parent alone.

Test system: HCC1569
Test: cell number relative to DMSO (% of DMSO); higher = more cells (less growth inhibition / toxicity)
Settings: concentration: 10 µM; 24 h
Outline: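 HCC1569 and TDF cells were seeded at 800 per well in 384-well plates in RPMI with 10% FBS and treated with compounds at 10 µM for 24 h at 37 °C, in triplicate. After fixation in 3.7% formaldehyde, cells were stained with a rabbit anti-H1.0 antibody, an AlexaFluor 647 secondary and DAPI, and six fields per well were imaged at ×10. H1.0 nuclear intensity or cell number is given as percent of the plate control, using the median of replicates, with HCC1569 values smoothed for positional effects.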
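Further: TDF denotes transformed human dermal fibroblasts of mesenchymal origin.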

Row | Compound | cell number
1 | CN1CC(C(=O)NC2(C)OC3(O)C4CCCN4C(=O)C(Cc4ccccc4)N3C2=O)CC2c3cccc4[nH]cc(c34)CC21.CS(=O)(=O)O (centres undefined) [Dihydroergotamine methanesulfonate] | 102
2 | S=C(NC1CCCCC1)N1CCC(c2cnc[nH]2)CC1 [Thioperamide maleate] | 104
3 | CN1CC(NS(=O)(=O)N(C)C)CC2c3cccc4c3c(cn4C)CC21 (centres undefined) [Mesulergine] | 100
4 | O=C1CSC(c2ccccc2Cl)c2cc(Cl)ccc2N1 (centres undefined) | 103
5 | COc1ccc2c(c1OC)C(=O)OC2C1c2cc3c(cc2CCN1C)OCO3 (centres undefined) | 107
6 | CC=C1CC(C)C(O)(CO)C(=O)OCC2=CCN3CCC(OC1=O)C23 (centres undefined) [Retrorsine] | 101
7 | C[Se]CC(N)C(=O)O.Cl (centres undefined) [Se-(methyl)selenocysteine hydrochloride] | 99.6
8 | CC(=O)OCC1=CC2C3C(C)(C)C3(OC(=O)Cc3ccccc3)CC(C)C2(O)C2C=C(C)C(=O)C2(O)C1 (centres undefined) [12-Deoxyphorbol 13-phenylacetate 20-acetate] | 90.8
9 | CCCCCCC(=O)CCCCCCC=CCC(O)C(O)C(N)(CO)C(=O)O (centres undefined) [Myriocin] | 100
10 | CNC(=O)Oc1ccc2c(c1)C1(C)CCN(C)C1N2C (single isomer, unassigned; (-)) [(-)-Physostigmine] | 98.8
11 | CN(C)C(=O)Oc1cccc([N+](C)(C)C)c1.COS(=O)(=O)[O-] | 109
12 | C=CCc1cc(OC)c2c(c1)OCO2 [Myristicin] | 104
13 | COc1ccc(-n2nc(C(F)(F)F)cc2-c2ccc(Cl)cc2)cc1 | 104
14 | C[C@]12CC[C@@H](O)C[C@@H]1CC[C@@H]1[C@@H]2CC[C@]2(C)[C@@H](O)CC[C@@H]12 [5alpha-Androstane-3alpha,17beta-diol] | 103
15 | CN1CC(CNC(=O)OCc2ccccc2)CC2c3cccc4c3c(cn4C)CC21 (centres undefined) [Metergoline] | 97.2
16 | CC(C)Oc1cccnc1N(C)C1CCN(Cc2ccc(I)cc2)CC1 [RBI-257 maleate] | 100
17 | O=[N+]([O-])c1ccc(O[C@@H]2O[C@H](CO)[C@@H](O)[C@H](O)[C@H]2F)c([N+](=O)[O-])c1 [2,4-Dinitrophenyl 2-fluoro-2-deoxy-beta-D-glucopyranoside] | 105
18 | CCN1CC2(COC)CCC(OC)C34C5CC6C(OC)CC7(OCOC7(C(O)C23)C14)C5C6OC (centres undefined) [Delcorine] | 103
19 | CCC(C(=O)O)C1OC(C(C)C(O)C(C)C(=O)C(CC)C2OC3(C=CC(O)C4(CCC(C)(C5CCC(O)(CC)C(C)O5)O4)O3)C(C)CC2C)C(C)CC1C (centres undefined) [Narasin] | 67.3
20 | CC(=O)NCCc1c[nH]c2ccccc12 [N-Acetyltryptamine] | 101

Row | Compound | cell number
21 | CC1CCC2C(C)C3C(CC4C5CCC6CC(O)CCC6(C)C5CCC43C)N2C1 (centres undefined) [Demissidine] | 97.9
22 | CN1C2CCC1CC(OC(=O)C(CO)c1ccccc1)C2 (centres undefined) [Hyoscyamine] | 102
23 | Cl.NCC(O)c1cc(O)c(O)cc1F (centres undefined) [6-Fluoronorepinephrine hydrochloride] | 99.2
24 | CN(C)C(=O)Oc1ccc[n+](C)c1.[Br-] [Pyridostigmine bromide] | 103
25 | CS(=O)(=O)O.Cc1c(C(=O)c2cccc3ccccc23)c2cccc3c2n1C(CN1CCOCC1)CO3 (stereo not drawn) [( R)-(+)-WIN 55,212-2 mesylate] | 72.8
26 | Cl.N[C@@H](CCl)C(=O)O [beta-Chloro-L-alanine hydrochloride] | 101
27 | COc1cccc2c1cc([N+](=O)[O-])c1c(C(=O)O)cc3c(c12)OCO3 [Aristolochic acid A] | 102
28 | O=C1CCCC2C3CCCN4CCCC(CN12)C34 (centres undefined) [Matrine] | 100
29 | CN1Cc2c(ccc3c2OCO3)C2C(O)Cc3cc4c(cc3C21)OCO4 (single isomer, unassigned; (+)) [(+)-Chelidonine] | 58
30 | C[N+]1([O-])C2CC(OC(=O)C(CO)c3ccccc3)CC1C1OC12 (single isomer, unassigned; (-)) [(-)-Scopolamine N-oxide] | 96.4
31 | CC(C)C1C(=O)OC2CCN3CC=C(COC(=O)C(C)(O)C1(C)O)C23 (centres undefined) [Trichodesmine] | 99.6
32 | C/C(Nc1ccccc1)=C1\C(=O)NC(Cc2ccccc2)C1=O (centres undefined) [(3E)-3-(1-anilinoethylidene)-5-benzyl-2,4-pyrrolidinedione] | 60.4
33 | NC(=NN=Cc1ccc(-c2cccc([N+](=O)[O-])c2)o1)N[N+](=O)[O-] [ERK Inhibitor III] | 102
34 | CC(=O)C1=C(O)C2C3c4c[nH]c5cccc(c45)CC3C(C)(C)N2C1=O (centres undefined) [Cyclopiazonic acid] | 95.5
35 | CCCN1CCc2cccc3c2C1Cc1ccc(O)c(O)c1-3.Cl (stereo not drawn) [R(-)-Propylnorapomorphine hydrochloride] | 93.2
36 | O=C(Oc1ccc([N+](=O)[O-])cc1)N1CCN(Cc2cccc(Oc3ccccc3)c2)CC1 [4-nitrophenyl 4-(3-phenoxybenzyl)-1-piperazinecarboxylate] | 97.4
37 | CC(C)C1(NC(=O)C2C=C3c4cccc5[nH]cc(c45)CC3N(C)C2)OC2(O)C3CCCN3C(=O)C(Cc3ccccc3)N2C1=O (centres undefined) [Ergocristine] | 102
38 | Cl.NC(=O)c1ccc(OCC(O)CN2CC=C(c3ccc(F)cc3)CC2)cc1 (centres undefined) | 105
39 | CCCCC(C)C(OC(=O)CC(CC(=O)O)C(=O)O)C(CC(C)CCCCCCC(O)CC(O)C(C)N)OC(=O)CC(CC(=O)O)C(=O)O (centres undefined) [Fumonisin B2] | 100
